Screen size: about 270,000 compounds; about 5,800 (2.1%) were called active. Another 16% or so got no clear call; they are omitted. What follows is part of a selection rich in actives, with near analogues and random picks from the rest. A call without a number means that no potency is given here. Where a structure was tested more than once in an assay, its records may differ in their call. Values without a mark were called inactive. The call rests on the fitted dose curve; in most records, active means well fitted inhibition curve with a large enough effect; inconclusive means small, poorly fitted or top-dose-only effect; inactive means flat fitted curve, though single readings scatter.
Potency means the concentration at half of the fitted maximal effect.

Microtubule-associated protein tau (Homo sapiens), sequence (P10636 561-689 P618L limits assumed): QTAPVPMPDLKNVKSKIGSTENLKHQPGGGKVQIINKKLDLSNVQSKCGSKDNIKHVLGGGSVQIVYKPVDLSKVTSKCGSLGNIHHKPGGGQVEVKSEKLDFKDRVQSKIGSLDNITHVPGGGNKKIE

The target in the test is Microtubule-associated protein tau (Homo sapiens) (UniProt P10636). The experiment in a line: qHTS for Inhibitors of Tau Fibril Formation, Thioflavin T Binding. Further: nearly all actives have a fitted effect of over 55% in size. As to conditions: recombinant tau K18 P301L, heparin-induced fibrillization, ThT fluorescence; series mostly up to 57.4 µM. In outline:
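ThT emission at 510 nm, taken 1 hr after adding 30 uM dye, quantifies aggregates formed when 20 uM heparin acts on human tau K18 P301L for 6 hr at 37 C.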
A general note: Quantitative high-throughput screening tests each substance at several concentrations.
On to `COC(=O)CCNc1ccc2c(c1)OCCO2`, for which the Potency result was “inactive”.
Same read-out and setting: as for `Oc1ccc2ccccc2c1N=Nc1nccs1`, the figure is 7.94 µM (active); as for `O=C(Nc1ccccc1Br)c1cc(CN2CCCC2)on1`, “inactive”.
On to `CCOc1ccc(CC(=O)NCCc2csc3nc(-c4ccccc4F)nn23)cc1`, for which the Potency entry is “inactive”.
With `COC(=O)CCCC1=CC2=CC(=O)C(C)(OC(=O)c3cccs3)C(=O)C2=CN1CC(C)C` (configuration not stated), the activity, negative = inhibition was -12.7% [at 11.5 µM].
The same measure, in the same setting: as for `COC(=O)CCCC1=CC2=CC(=O)C(C)(OC(=O)c3cccs3)C(=O)C2=CN1c1ccc(CO)cc1` (configuration not stated), the figure is -2.21% [at 11.5 µM].
Consider `O=C(Nc1ccccc1Cl)/C(Cl)=C(\Cl)S(=O)c1ccccc1` (configuration not stated), for which the Potency was 2.82 µM (active).
On the same count and under the same terms, as for `Cc1c(CNC(C)c2ccccc2)c(C(=O)O)c(C)n1Cc1c(F)cccc1Cl` (configuration not stated), the entry is “inactive”.
As for `Cc1ccc(-c2nn3c(=O)cc(CN4CCN(S(=O)(=O)c5ccc(Cl)cc5)CC4)nc3s2)cc1`, the Potency entry is “inactive”.
Consider `O=C(CSc1nnc(-c2ccncc2)n1-c1ccccc1)Nc1ccc(Cl)c(Cl)c1`, for which the Potency entry was “inactive”.
The same measure, in the same setting: as for `CC1CCCN(c2nc3c(S(=O)(=O)c4ccc(C(C)C)cc4)nnn3c3ccsc23)C1` (configuration not stated), the entry is “inactive”; as for `O=C(NCc1ccccn1)c1cc(-c2ccccc2Cl)on1`, “inactive”; as for `CC(=O)N1C(=O)/C(=C2\SC(=S)N(NC(=O)c3ccc(O)cc3)C2=O)c2ccccc21`, 25.1 µM (active).
Take `CCOc1ccc(C(=O)N2CCN(CCc3ccccn3)CC2)cc1`: the Potency result is “inactive”.
For `COc1cc(-c2noc(-c3ccc(N4CCCC4)c([N+](=O)[O-])c3)n2)cc(OC)c1OC`, the Potency result is “inactive”.
The same measure, in the same setting: as for `O=C1c2ccccc2C(=O)c2c1cccc2N1CCN(Cc2ccccc2)CC1`, the figure is 14.1 µM (active); as for `COc1ccc(NC(C)=O)cc1NC(=O)CN1CCN(c2ccc(F)cc2)CC1`, “inactive”.
Same read-out and setting: as for `O=C(CSc1ccc(/C=N/NC(=O)c2cccc(F)c2)o1)Nc1ccccc1`, the entry is “inactive”; as for `COc1ccc(Cl)cc1NC(=O)C(C)Sc1nc2c(c(=O)[nH]1)CCCC2` (configuration not stated), “inactive”.
Same read-out and setting: as for `C(=N/Nc1cc(N2CCOCC2)nc(N2CCOCC2)n1)/c1ccccc1`, the entry is “inactive”.
Take `COc1ccc(OC)c(NC(=O)CSC2=Nc3ccccc3C3=NC(CC(=O)NCc4ccc(F)cc4)C(=O)N23)c1` (configuration not stated): the Potency entry is “inactive”.
As to `COc1ccc(-c2csc(NC(=O)CCCc3cccs3)n2)cc1`, the Potency result is “inactive”.
Still for that read-out and setting: as for `CC(C)OC(=O)CN1C(=O)C(=O)c2ccccc21`, the entry is “inactive”; as for `Cc1ccc(NC(=O)c2cc3cc(C)ccc3n2C)cc1`, “inactive”; as for `Cc1ccc(NN=Nc2nc3c([nH]2)c(=O)n(C)c(=O)n3C)cc1`, 28.2 µM (active).
Same read-out and setting: as for `COc1cccc(-n2ccn(CC(=O)NCc3ccc(C)cc3)c(=O)c2=O)c1`, the entry is “inactive”; as for `O=C(NCCc1ccccc1)C(=O)NCC(c1ccco1)S(=O)(=O)c1ccccc1` (configuration not stated), “inactive”.
As to `COc1ccc(Cl)cc1C(=O)Nc1ccc(N(C)C(C)=O)cc1`, the Potency entry was “inactive”.
On the same count and under the same terms, as for `COc1ccccc1N1CCN(C2C(=O)c3ccccc3N2C(C)=O)CC1` (configuration not stated), the entry is “inactive”; as for `CCOc1ccc(CNCc2c(C(=O)O)c(C)n(Cc3cccc(OC)c3)c2C)cc1OC`, “inactive”.
Still for that read-out and setting: as for `Cc1cc(N2CCN(c3ccccc3)CC2)nc(N2CCOCC2)n1`, the entry is “inactive”; as for `Cc1cc(C(=O)N/N=C/c2ccc(O)c([N+](=O)[O-])c2)c(C)n1-c1ccc(F)cc1`, 14.1 µM (active).
For the compound `COc1ccc(/C(O)=C2/C(=O)C(=O)N(c3nc(C)c(C)s3)C2c2ccco2)cc1` (configuration not stated), the Potency result was “inactive”.
Same read-out and setting: as for `Cc1ccccc1OCCOc1ccc([N+](=O)[O-])cc1/C=N/n1cnnc1`, the entry is “inactive”; as for `CCSC1=C(C#N)C(=O)n2c1cc1c2CCCC1`, 25.1 µM (active); as for `O=c1cc(-c2ccccc2)nc(N2CCCCC2)[nH]1`, “inactive”.
On the same count and under the same terms, as for `C=CCNC(=S)N/N=C/c1ccc(C)s1`, the entry is “inactive”; as for `COc1cccc(C(=O)Nc2nnc(S(=O)(=O)N3CCOCC3)s2)c1`, 3.16 µM (active).
Same read-out and setting: as for `O=C(NCC(c1ccco1)S(=O)(=O)c1cccs1)c1ccc(F)cc1` (configuration not stated), the entry is “inactive”; as for `O=C(Nc1ccc2nccnc2c1)c1ccco1`, “inactive”; as for `Cc1ccc(-c2nc(SCc3ccc(Br)cc3)n3[nH]c(=O)cc3n2)cc1`, “inactive”.
Regarding `COc1ccc(-n2c(=O)c3sc4ccccc4c3n(CC(=O)Nc3cccc(C)c3)c2=O)cc1`, the Potency result is “inactive”.
Same read-out and setting: as for `CNC(=O)c1c(NC(NC(=O)c2ccco2)C(=O)c2ccc(Cl)cc2)sc2c1CCCC2` (configuration not stated), the figure is 25.1 µM (active); as for `Cc1oc2ncnc(N3CCOCC3)c2c1C(=O)NCCc1ccccc1`, “inactive”.
The same measure, in the same setting: as for `O=C1C(c2ccccn2)=[N+]([O-])c2ccccc21`, the figure is 3.98 µM (active); as for `COc1cc(CNC2CCCC2)c(Br)cc1OCc1ccccc1`, “inactive”.
Consider `Cc1cc(/C=N/n2cnnc2)c(C)n1-c1cccc(C(=O)O)c1`, for which the Potency entry was “inactive”.
The same measure, in the same setting: as for `Cc1oc2c(c1C(=O)Nc1ccc(F)c(F)c1)C1=NCCN1C=N2`, the entry is “inactive”.
Same read-out and setting: as for `Cc1ccc(/C=C/C(=O)Nc2ccc([N+](=O)[O-])c(NC(=O)/C=C/c3ccc(C)o3)c2)o1`, the figure is 12.6 µM (active).
Still for that read-out and setting: as for `N#C/C(=C/c1ccc(N2CCCCC2)o1)C(=O)NCCc1c[nH]c2ccccc12`, the figure is 4.47 µM (active); as for `Cc1ccc(-c2nnc(SCc3ccccc3C)o2)cc1`, “inactive”.
As for `Cc1ccc(Nc2nc(-c3ccc(O)cc3O)cs2)nc1`, the Potency is 5.01 µM (active).
The same measure, in the same setting: as for `CC1CCCN(c2cc3c(cc2F)c(=O)c(S(=O)(=O)c2cccc(Cl)c2)cn3Cc2ccccc2)C1` (configuration not stated), the entry is “inactive”; as for `Cc1ccc2[nH]c3c(=O)n(CC(=O)NC(C)C)ncc3c2c1`, “inactive”.
Take `COC(=O)CCCC1=CC2=CC(=O)C(C)(OC(=O)c3cccs3)C(=O)C2=CN1c1cccc(C#N)c1` (configuration not stated): the Potency is 31.6 µM (active) and the activity, negative = inhibition was -5.58% [at 11.5 µM].
On to `O=C(NCc1ccccc1)c1cccc(NC(=O)N2CCSc3ncccc32)c1`, for which the Potency result was “inactive”.
In the case of `COc1ccc(S(=O)(=O)N2CCOCC2)cc1C(=O)Nc1nc2ccccc2s1`, the Potency result was “inactive”.
On the same count and under the same terms, as for `CCS(=O)(=O)N1CCc2cc(C(=O)NCc3ccc(OC)cc3)ccc21`, the entry is “inactive”.
Take `COc1cc(CC(=O)N/N=C/c2ccccc2)c([N+](=O)[O-])cc1OC`: the Potency entry is “inactive”.
The same measure, in the same setting: as for `N#CC1=C(N)Oc2c(sc3ccccc23)C1c1ccco1` (configuration not stated), the figure is 15.8 µM (active); as for `CC1(C)CC(CC(=O)O)C(=O)O1` (configuration not stated), “inactive”; as for `CCOC(=O)CSC1=Nc2ccccc2C2=NC(CCC(=O)NCc3ccc(F)cc3)C(=O)N12` (configuration not stated), “inactive”.
Same read-out and setting: as for `COC(=O)c1ccc2c(c1)N(CC(=O)Nc1ccc(C)c(C)c1)C(=O)c1ccccc1S2`, the entry is “inactive”; as for `CC(Nc1ccc(-c2nc(-c3ccco3)no2)cc1[N+](=O)[O-])c1ccccc1` (configuration not stated), “inactive”; as for `O=C(CNC(=O)C(c1ccccc1)c1ccccc1)N/N=C\c1ccc2c(c1)OCO2`, “inactive”.
For `COc1ccc(C(=O)Nc2ccc3c(c2)OCO3)cc1OC`, the Potency entry is “inactive”.
Same read-out and setting: as for `CC1=C/C(=N\S(=O)(=O)c2ccccc2)C(C(C)C)=CC1=O`, the entry is “inactive”; as for `Cc1ccc2c(=O)c(C(=O)c3ccc(F)cc3)cn(CC(=O)NC3CCCCC3)c2n1`, “inactive”; as for `CN1/C(=C\C=C2\N=C(c3ccc(F)cc3)OC2=O)C(C)(C)c2ccccc21`, 28.2 µM (active).
On the same count and under the same terms, as for `CCCCN(CC)CCCNC(=O)c1nn(C)c2c1CS(=O)(=O)c1ccccc1-2`, the entry is “inactive”; as for `Clc1ccccc1CSc1nnc(-c2ccco2)c(-c2ccco2)n1`, 17.8 µM (active).
As for `CCN1CCN(c2cc(C)c3cc(NC(=O)c4cc(Cl)ccc4OC)ccc3n2)CC1`, the Potency is 14.1 µM (active).
Same read-out and setting: as for `O=C(Nc1nnc(C2CC(=O)N(c3ccc(Cl)cc3)C2)s1)c1ccco1` (configuration not stated), the entry is “inactive”; as for `O=C(/C=C/c1ccccc1)c1ccccc1O`, “inactive”; as for `Cc1ccc(C(=O)CC2(O)C(=O)N(CCc3ccccc3)c3ccc(Br)cc32)cc1` (configuration not stated), “inactive”.
On the same count and under the same terms, as for `Cc1cccc(-n2c(C)cc(/C=N\NC(=O)c3cccs3)c2C)c1`, the entry is “inactive”; as for `Nc1ccc(N=Nc2ccccc2Cl)c(N)n1`, 2 µM (active); as for `C#CCN1C(=O)C(O)(CC(=O)c2cc(OC)ccc2OC)c2ccccc21` (configuration not stated), “inactive”.
The same measure, in the same setting: as for `CCOCCCn1c(SCC(=O)Nc2ccc(CC)cc2)nc2ccccc2c1=O`, the entry is “inactive”.
In the case of `Cc1cccc(C(=O)NNC(=O)c2cccc([N+](=O)[O-])c2)c1`, the Potency result was “inactive”.
The same measure, in the same setting: as for `CCN(CC)S(=O)(=O)c1ccc2c(c1)nc(CN(C)C(=O)Nc1ccc(Cl)cc1)n2C`, the entry is “inactive”; as for `COc1cc2nc(SCc3ccc(F)cc3)n3nc(CCn4c(C)nc5ccccc54)nc3c2cc1OC`, “inactive”; as for `CC(=O)N1CCCc2cc(S(=O)(=O)N3CCC(C(=O)NCc4ccc(C)cc4)CC3)ccc21`, “inactive”.
Still for that read-out and setting: as for `CCc1cccc(NC(=O)CN(c2ccc(C)c(C)c2)S(=O)(=O)c2ccsc2C(=O)OC)c1`, the entry is “inactive”; as for `Cc1ccc(C(=O)NC(=S)Nc2ccccc2C)cc1`, “inactive”; as for `O=S(=O)(NCCc1nnc2ccc(SCc3ccc(Cl)cc3Cl)nn12)c1ccccc1`, “inactive”.
On the same count and under the same terms, as for `Cc1cc(C)c([N+](=O)[O-])cc1-c1ccc(/C=N/NC(=O)c2nonc2N)o1`, the figure is 5.01 µM (active).
As to `CCn1c2c(c(=O)n3ncc(C(=O)N4CCN(c5ccccc5)CC4)c13)CN(Cc1ccc(OC)cc1)CC2`, the Potency result was “inactive”.
For `c1cnc(Nc2nc(-c3ccc4ccccc4c3)cs2)nc1`, the Potency entry is “inactive”.
The same measure, in the same setting: as for `CC(C)(C)c1ccc(NC(=O)NCc2ccco2)cc1`, the entry is “inactive”; as for `COc1ccc(Cn2ccn(CC(=O)Nc3cc(C)ccc3C)c(=O)c2=O)cc1`, “inactive”.
On the same count and under the same terms, as for `O=C(Nc1ccc(S(=O)(=O)N2CCC(c3nc4ccccc4s3)CC2)cc1)c1ccccc1F`, the entry is “inactive”.
`COc1ccc(S(=O)(=O)Nc2ccc(O)c(Sc3nc4ccccc4s3)c2)cc1`: the Potency entry was “inactive”.
The same measure, in the same setting: as for `C=CC[n+]1c(-c2ccc(C)cc2)csc1NNC(=O)Nc1ccccc1`, the figure is 15.8 µM (active).
The same measure, in the same setting: as for `CCOC(=O)c1c(C)nc2c(c1C)c(=O)oc1ccccc12`, the entry is “inactive”; as for `CCC(Sc1nnc(-c2ccc(OC)cc2)c(-c2ccc(OC)cc2)n1)C(=O)NC1CCCCC1` (configuration not stated), “inactive”; as for `CCCN(CCC)S(=O)(=O)c1ccc(C(=O)Nc2sc3c(c2C(=O)OC)CCN(CC)C3)cc1`, “inactive”.
Same read-out and setting: as for `COc1ccc(N=Cc2c(O)[nH]c3ccccc23)cc1OC`, the figure is 14.1 µM (active); as for `O=C(NCc1ccccc1)c1ccc2c(c1)nc1n2CCCCC1`, “inactive”; as for `Cc1ccc2sc(N(Cc3cccnc3)C(=O)C3COc4ccccc4O3)nc2c1C` (configuration not stated), “inactive”.
As for `COc1ccc(/C=C/NC(=O)Cc2ccc(OC)c(OC)c2)cc1`, the activity, negative = inhibition was -4.15% [at 11.5 µM].

Values taken from PubChem BioAssay AID1460 (National Center for Advancing Translational Sciences (NCATS), 2008).
